# NRP1-CendR mod – modulators of CendR peptide binding to NRP-1, primary screen, biochemical, fluorescence polarization, uHTS; FAM-RPARPAR peptide binding to NRP-1; inhibition, % at 25 µM; actives 0.85% (n = 360,000);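 active = inhibition or corrected inhibition above about 18%, plus a signal ratio from 0.5 to 1.5, limit read from the data, passing the limit was not always enough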
# Target sequence (O14786 whole entry, looked up): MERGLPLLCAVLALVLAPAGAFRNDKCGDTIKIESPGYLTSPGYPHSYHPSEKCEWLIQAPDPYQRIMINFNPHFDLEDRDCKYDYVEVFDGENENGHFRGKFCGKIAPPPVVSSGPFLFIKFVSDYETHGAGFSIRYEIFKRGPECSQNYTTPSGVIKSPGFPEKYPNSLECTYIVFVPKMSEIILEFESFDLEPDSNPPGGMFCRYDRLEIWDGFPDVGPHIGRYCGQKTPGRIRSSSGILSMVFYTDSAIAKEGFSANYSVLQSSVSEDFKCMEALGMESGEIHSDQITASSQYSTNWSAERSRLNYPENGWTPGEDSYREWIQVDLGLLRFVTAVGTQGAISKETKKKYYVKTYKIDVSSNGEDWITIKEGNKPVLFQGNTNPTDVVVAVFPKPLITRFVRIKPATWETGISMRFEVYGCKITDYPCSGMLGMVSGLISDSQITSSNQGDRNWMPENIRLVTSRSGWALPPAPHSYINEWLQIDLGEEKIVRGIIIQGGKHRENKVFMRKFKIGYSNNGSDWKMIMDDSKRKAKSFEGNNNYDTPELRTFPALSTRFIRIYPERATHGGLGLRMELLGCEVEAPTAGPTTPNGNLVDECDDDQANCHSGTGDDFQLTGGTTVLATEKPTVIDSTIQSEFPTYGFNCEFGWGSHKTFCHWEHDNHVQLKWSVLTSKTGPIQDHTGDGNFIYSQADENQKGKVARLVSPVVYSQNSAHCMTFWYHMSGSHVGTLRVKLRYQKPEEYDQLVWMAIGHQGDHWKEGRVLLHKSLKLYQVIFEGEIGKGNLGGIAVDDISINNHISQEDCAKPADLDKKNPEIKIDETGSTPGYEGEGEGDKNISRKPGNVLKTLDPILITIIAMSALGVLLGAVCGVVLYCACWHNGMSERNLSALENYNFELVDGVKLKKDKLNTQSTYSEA
# ADAM10 inh – human ADAM10 inhibitors, primary screen, biochemical, QFRET, HTS; inhibition, % at 7 µM; AID 720582, 2013; recombinant ADAM10, EDANS/DABCYL FRET peptide cleavage, 3 h; actives 0.62% (n = 370,000);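 active = inhibition above a per-campaign cutoff equal to the mean of compounds falling between control-based bounds plus 3 SD, cut at about 20% in these data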;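 note: 0% = DMSO wells while the 100% control is not disclosed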
# KLK7 zymogen act – proKLK7 zymogen activators, primary screen, biochemical, fluorescence intensity; purified proKLK7, EDANS-DABCYL substrate fluorescence; 100% is mature enzyme control, 0% vehicle; Kallikrein-7 (Homo sapiens), P49862; AID 652039, 2013; activation, % at 7 µM; actives 0.9% (n = 370,000);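 active = activation above the mean of all tested compounds plus 3 SD, computed per campaign excluding outliers beyond control limits, cut at about 13% in these data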
# ADAM17 inh – ADAM17 inhibitors, primary screen, biochemical, QFRET; Disintegrin and metalloproteinase domain-containing protein 17 (Homo sapiens), P78536; recombinant ADAM17, EDANS/DABCYL FRET peptide cleavage; inhibition, % at 6.95 µM; actives 0.83% (n = 370,000);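 active = inhibition above the mean of compounds lying between control limits plus 3 SD, set per campaign, cut at about 8.5% in these data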;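 note: 0% = DMSO-only wells as the low control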
# HGIII-sPLA2 inh – human group III sPLA2 inhibitors, primary screen, biochemical, QFRET, BODIPY PC-A2 liposome substrate. Group 3 secretory phospholipase A2 (Homo sapiens), Q9NZ20. QFRET BODIPY PC-A2 liposome hydrolysis, fluorescence. inhibition, % at 12.2 µM. actives 0.56% (n = 370,000);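 active = inhibition above mean plus 3 SD of compounds lying within the high and low control bounds, cut at about 19% in these data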;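 note: 0% = median of test compound wells and 100% = no enzyme DMSO wells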
# * = called active by the depositor; i = inactive; . = no result shown. The list is not random: actives were taken first. Their share in the collection is about 3.4%.
SMILES,NRP1-CendR mod,ADAM10 inh,KLK7 zymogen act,ADAM17 inh,HGIII-sPLA2 inh
C#CCN1CC(N(C)CCOC(=O)c2ccc([N+](=O)[O-])cc2)CS1(=O)=O (stereo unspecified),.,8.6,0.3,3.9,-4.4
O=C1C=C(NCCc2cc(Br)c(O)c(Br)c2)C(=O)c2ncccc21,41.9*,-1.8,1.4,3.6,-8.0
O=C1Nc2ccccc2C12OCCO2,34.9*,-4.5,0.3,0.2,9.7
Cc1ccccc1NC(=S)N1CCN(Cc2ccc3c(c2)OCO3)CC1,30.1*,-6.1,0.2,-3.0,6.0
CC(=O)OCC1OC(OCc2cn(C[C@H]3CC[C@H](Cn4cc(COC5OC(COC(C)=O)C(OC(C)=O)C(OC(C)=O)C5OC(C)=O)nn4)O3)nn2)C(OC(C)=O)C(OC(C)=O)C1OC(C)=O (stereo partly specified),19.4*,-6.1,0.4,-6.1,7.0
CC(C)[C@H]1C=C(C(=O)O)O[C@@H](OCCCCO)C1,26.0*,-10.3,0.0,-5.3,5.8
COc1ccc(C(=O)Nc2n[nH]c(-c3ccncc3)n2)cc1,25.7*,0.0,0.6,-5.6,7.6
C=CCN1C(=O)c2n[nH]c(C(C)C)c2C1c1ccc(C)cc1 (stereo unspecified),.,-15.5,0.3,1.3,8.8
CCN(CC)c1ccc2cc(NC(=O)CCC(=O)O)c(=O)oc2c1,50.0*,i,78.0*,i,-10.2
FC(F)(F)Oc1ccc(Cn2ccc3ccc(-c4ccc5ccn(Cc6ccccc6)c5c4)cc32)cc1,.,-23.7,-1.0,-13.1,2.3
Cc1cc(Cl)ccc1OCC(=O)N1CC(C)CC(C)C1 (stereo unspecified),10.6,-5.3,-0.5,-0.8,-2.2
O=C(O)c1cc(Nc2cc(Cl)c3nonc3c2[N+](=O)[O-])ccc1O,24.7*,-1.8,0.2,-2.8,3.8
Cc1cccc(C)c1OCC(O)CN1CCN(c2ccccn2)CC1 (stereo unspecified),4.4,2.2,-0.6,-3.3,-3.9
[O-][n+]1ccccc1C(O)CSc1ccccc1 (stereo unspecified),.,3.8,0.6,-2.4,-3.5
O=C(COC(=O)C1=COCCO1)Nc1ccc(OC(F)F)cc1,27.1*,-3.4,-0.3,-3.0,0.6
O=C1C=CC(=O)C(CNc2ccc(C(=O)OCc3ccccc3)cc2)=C1,-2.7,5.3,0.3,3.4,25.9*
O=C(NCc1ccco1)c1cccc(-c2ccc3nccn3c2)c1,-4.0,-29.4,-0.5,-8.4,16.4
COc1ccc(S[C@]2(C(=O)N(C)C)CC(=O)N[C@@H]2c2ccc(OC)cc2)cc1,.,-1.8,0.0,0.0,0.0
CCOC(=O)[C@]12CCCC=C1N(CCCOC)C(=O)[C@@H]2CC(=O)NCc1ccc(OC)c(OC)c1,.,-14.7,0.5,-2.8,15.5
CCOc1ccc(/C=C2\CCCc3c2nc2ccccc2c3C(=O)O)cc1OC,131.2,.,.,.,.
CCn1c(COc2ccc(Cl)cc2)nnc1SCC(=O)Nc1ccccc1-c1ccccc1,.,15.1,0.1,8.5,-23.0
COc1cccc(C2c3c(oc4ccccc4c3=O)C(=O)N2c2ccccn2)c1 (stereo unspecified),-3.0,-27.3,0.7,-2.3,19.7*
O=C(c1ccccc1-c1ccccc1)N1CCCCC1,22.9*,-3.9,0.0,-3.6,-1.4
C[C@@H]1COc2cc(Br)ccc2S(=O)(=O)N1Cc1cn(Cc2ccc(C(F)(F)F)cc2)nn1,.,5.5,-0.6,-1.8,0.5
CCOC(=O)[C@]12CCCC3=C1N(CCC3)C(=O)[C@@H](CC(=O)NCc1ccc(OC)c(OC)c1)C2,.,4.1,0.1,3.2,5.6
COc1cccc(C2CC(c3cccs3)=NN2C(=O)CSC2=NN3CCCC(=O)N=C3S2)c1OC (stereo unspecified),9.7,-14.7,0.4,-0.9,0.8

# Screening data (PubChem)
